Measurements reported in article PMC7862700, “An all-to-all approach to the identification of sequence-specific readers for epigenetic DNA modifications on cytosine”.

How the values were obtained:
Test in all cases: DAPPL (digital affinity profiling via proximity ligation, sequencing); 10 mM Tris-HCl pH 7.5, 50 mM NaCl, 1 mM DTT, 4% glycerol, room temperature, 30 min; GST-TFs on glutathione beads, 16-mer random dsDNA library, 0.1% formaldehyde crosslink after washing; high values mean tight binding
Details in all cases: protein: recombinant; tags: N-terminal GST; dsDNA, one strand shown
[1] = biological target: T1, FLI1 (Homo sapiens, UniProt Q01543 1-452)
T1 sequence: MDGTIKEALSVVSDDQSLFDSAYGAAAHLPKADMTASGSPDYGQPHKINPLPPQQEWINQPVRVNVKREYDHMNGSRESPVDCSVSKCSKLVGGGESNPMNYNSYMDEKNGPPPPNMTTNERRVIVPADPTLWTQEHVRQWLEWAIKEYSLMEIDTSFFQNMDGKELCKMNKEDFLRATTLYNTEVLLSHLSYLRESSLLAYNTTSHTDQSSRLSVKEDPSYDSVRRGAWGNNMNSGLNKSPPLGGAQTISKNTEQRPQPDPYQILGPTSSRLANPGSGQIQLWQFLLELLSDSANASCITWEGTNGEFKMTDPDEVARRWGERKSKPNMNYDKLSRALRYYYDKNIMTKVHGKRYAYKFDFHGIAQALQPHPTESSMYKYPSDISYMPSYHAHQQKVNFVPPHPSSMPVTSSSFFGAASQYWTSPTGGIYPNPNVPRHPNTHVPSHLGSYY
Outline: (§1)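 GST fusions of human transcription factors were expressed in yeast and captured with glutathione beads. Once given DNA barcodes and pooled alongside a tag-only sample, they were incubated for 30 min at room temperature with 200 nmole of a random double-stranded 16-mer DNA library in Tris/NaCl/DTT/glycerol buffer, then washed, crosslinked (0.1% formaldehyde), proximity-ligated, PCR-amplified and sequenced on an Illumina NextSeq500. The binding signal of each hexamer is its read frequency for a factor divided by its frequency for the tag-only sample.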

[2] = biological target: T2, ELK1 (Homo sapiens, UniProt P19419 1-428)
T2 sequence: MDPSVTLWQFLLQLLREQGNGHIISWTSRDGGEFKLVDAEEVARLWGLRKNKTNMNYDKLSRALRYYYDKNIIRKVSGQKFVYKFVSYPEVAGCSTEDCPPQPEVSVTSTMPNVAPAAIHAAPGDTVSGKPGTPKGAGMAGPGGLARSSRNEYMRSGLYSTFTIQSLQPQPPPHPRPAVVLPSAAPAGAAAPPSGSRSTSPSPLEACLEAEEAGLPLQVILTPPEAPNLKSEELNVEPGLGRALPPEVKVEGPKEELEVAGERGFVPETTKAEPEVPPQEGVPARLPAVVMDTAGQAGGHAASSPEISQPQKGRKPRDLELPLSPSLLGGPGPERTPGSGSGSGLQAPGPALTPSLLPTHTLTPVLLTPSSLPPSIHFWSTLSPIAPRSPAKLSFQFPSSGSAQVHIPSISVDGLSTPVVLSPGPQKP
Outline: as §1

[3] = biological target: T3, GABPA (Homo sapiens, UniProt Q06546 1-454)
T3 sequence: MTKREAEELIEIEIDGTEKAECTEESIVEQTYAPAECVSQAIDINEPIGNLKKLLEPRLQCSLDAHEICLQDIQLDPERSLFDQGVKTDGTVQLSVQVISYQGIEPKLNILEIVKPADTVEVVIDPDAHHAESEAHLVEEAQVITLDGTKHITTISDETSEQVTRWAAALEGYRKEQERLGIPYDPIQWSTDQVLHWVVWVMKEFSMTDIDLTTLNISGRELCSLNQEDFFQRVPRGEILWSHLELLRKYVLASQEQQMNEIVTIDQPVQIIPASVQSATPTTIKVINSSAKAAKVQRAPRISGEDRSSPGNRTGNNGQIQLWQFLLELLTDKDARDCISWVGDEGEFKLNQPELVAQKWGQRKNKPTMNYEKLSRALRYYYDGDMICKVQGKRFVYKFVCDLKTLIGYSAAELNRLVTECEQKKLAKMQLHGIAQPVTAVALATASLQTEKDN
Outline: as §1

[4] = biological target: T4, ERG (Homo sapiens, UniProt P11308 1-479)
T4 sequence: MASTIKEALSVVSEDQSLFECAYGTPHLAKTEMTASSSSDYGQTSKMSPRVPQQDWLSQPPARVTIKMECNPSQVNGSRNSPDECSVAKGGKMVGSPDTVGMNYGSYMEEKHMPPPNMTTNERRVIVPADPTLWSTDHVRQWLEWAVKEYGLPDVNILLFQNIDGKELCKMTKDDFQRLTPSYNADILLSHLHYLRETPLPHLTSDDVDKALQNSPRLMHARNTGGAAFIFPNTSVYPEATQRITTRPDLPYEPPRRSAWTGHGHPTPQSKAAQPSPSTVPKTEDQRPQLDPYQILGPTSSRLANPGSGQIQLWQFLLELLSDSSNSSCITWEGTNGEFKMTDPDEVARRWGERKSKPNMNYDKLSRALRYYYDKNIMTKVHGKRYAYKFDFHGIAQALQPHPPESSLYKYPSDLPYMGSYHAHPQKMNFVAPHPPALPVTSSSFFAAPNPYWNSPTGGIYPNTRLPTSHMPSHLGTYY
Outline: as §1

[5] = biological target: ELF1 (Homo sapiens, UniProt P32519 1-619)
Outline: as §1

[6] = biological target: T5, EHF (Homo sapiens, UniProt Q9NZC4 1-300)
T5 sequence: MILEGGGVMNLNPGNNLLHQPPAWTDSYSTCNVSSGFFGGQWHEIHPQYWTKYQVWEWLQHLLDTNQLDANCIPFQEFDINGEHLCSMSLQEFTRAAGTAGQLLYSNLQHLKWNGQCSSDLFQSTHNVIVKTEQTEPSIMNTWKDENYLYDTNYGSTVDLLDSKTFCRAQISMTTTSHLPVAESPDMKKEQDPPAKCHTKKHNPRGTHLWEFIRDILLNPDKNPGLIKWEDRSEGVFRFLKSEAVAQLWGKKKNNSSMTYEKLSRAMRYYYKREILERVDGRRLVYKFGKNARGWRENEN
Outline: as §1

[7] = biological target: SPI1 (Homo sapiens, UniProt P17947 1-270)
Outline: as §1

[8] = biological target: SPIB (Homo sapiens, UniProt Q01892 1-262)
Outline: as §1

[9] = biological target: T6, ELK3 (Homo sapiens, UniProt P41970 1-407)
T6 sequence: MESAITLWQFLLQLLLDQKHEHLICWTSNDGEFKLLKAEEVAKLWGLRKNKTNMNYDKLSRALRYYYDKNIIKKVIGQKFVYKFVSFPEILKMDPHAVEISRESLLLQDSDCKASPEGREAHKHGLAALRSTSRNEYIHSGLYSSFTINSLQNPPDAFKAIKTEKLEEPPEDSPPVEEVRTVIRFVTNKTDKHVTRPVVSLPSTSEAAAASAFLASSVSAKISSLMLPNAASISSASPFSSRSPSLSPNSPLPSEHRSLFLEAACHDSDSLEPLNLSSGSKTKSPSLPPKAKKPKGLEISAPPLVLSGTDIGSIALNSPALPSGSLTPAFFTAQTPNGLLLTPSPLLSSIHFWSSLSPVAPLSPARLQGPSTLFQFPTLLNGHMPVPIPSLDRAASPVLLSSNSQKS
Outline: as §1

Chain of SPIB (Q01892 whole entry): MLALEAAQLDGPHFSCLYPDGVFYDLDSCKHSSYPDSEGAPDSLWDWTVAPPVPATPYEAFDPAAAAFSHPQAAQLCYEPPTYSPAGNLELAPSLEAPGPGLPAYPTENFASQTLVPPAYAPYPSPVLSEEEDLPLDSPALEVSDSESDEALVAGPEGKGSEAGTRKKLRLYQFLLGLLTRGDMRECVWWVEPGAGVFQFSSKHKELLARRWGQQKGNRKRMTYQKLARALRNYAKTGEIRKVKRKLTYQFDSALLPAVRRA
Chain of ELF1 (P32519 whole entry): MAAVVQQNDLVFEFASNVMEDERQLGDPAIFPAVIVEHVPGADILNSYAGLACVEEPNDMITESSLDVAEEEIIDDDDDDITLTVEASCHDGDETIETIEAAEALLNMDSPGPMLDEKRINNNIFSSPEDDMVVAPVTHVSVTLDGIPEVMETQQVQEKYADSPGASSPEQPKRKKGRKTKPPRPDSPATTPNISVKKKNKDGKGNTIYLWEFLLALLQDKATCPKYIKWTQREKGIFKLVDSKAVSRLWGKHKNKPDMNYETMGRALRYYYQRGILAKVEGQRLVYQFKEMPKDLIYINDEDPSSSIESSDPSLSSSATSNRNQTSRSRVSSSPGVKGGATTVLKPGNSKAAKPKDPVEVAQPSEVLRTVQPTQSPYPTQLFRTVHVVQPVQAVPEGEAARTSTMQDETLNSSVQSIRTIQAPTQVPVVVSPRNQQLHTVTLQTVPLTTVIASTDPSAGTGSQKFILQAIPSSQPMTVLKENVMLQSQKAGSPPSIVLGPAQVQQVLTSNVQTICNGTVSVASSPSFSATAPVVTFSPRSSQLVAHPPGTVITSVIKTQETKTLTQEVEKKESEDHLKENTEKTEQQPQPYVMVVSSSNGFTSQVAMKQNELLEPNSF

Sequence: CTTTGG
- binding signal [1]: 1.15 fold enrichment (6-mer frequency, TF over GST control)
- binding signal [2]: 1.12 fold enrichment (6-mer frequency, TF over GST control)
- binding signal [3]: 1.21 fold enrichment (6-mer frequency, TF over GST control)
- binding signal [4]: 1.07 fold enrichment (6-mer frequency, TF over GST control)
- binding signal [5]: 1.17 fold enrichment (6-mer frequency, TF over GST control)
- binding signal [6]: 1.11 fold enrichment (6-mer frequency, TF over GST control)
- binding signal [7]: 1.21 fold enrichment (6-mer frequency, TF over GST control)
- binding signal [8]: 1.04 fold enrichment (6-mer frequency, TF over GST control)
- binding signal [9]: 1.13 fold enrichment (6-mer frequency, TF over GST control)
